Screens: PubChem BioAssay, National Center for Advancing Translational Sciences (NCATS)
Mito fusion yeast: mitochondrial division inhibition or fusion activation; S. cerevisiae fusion-defective mutant growth rescue, CellTiterGlo 48 h; Potency, µM (highest dose often 46.1 µM), for inactives: at the top dose growth rescue (activation), hits mostly activators; hit rate 0.23% among 320,000; AID 485298; note: potency is the fitted concentration of half-maximal effect; % of control where 0% means no effect; nearly all actives have a fitted effect of over 45% in size
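Luminescent cell viability in 1536-well qHTS format served as the measure of rescued growth in ts fusion-mutant S. cerevisiae cultured on non-fermentable YPEG for 48 hours at 37C.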
B2AR arrestin: agonists driving beta-arrestin recruitment to human beta2-adrenergic receptor. beta-arrestin recruitment to beta2AR, cell-based reporter. Potency, µM (series often up to 46.1 µM), without a hit: top-dose activation, actives largely listed as activators. hit rate 0.02% among 330,000. AID 492947;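 note: potency is the fitted concentration of half-maximal effect; 0% = DMSO controls and full agonism = EC100 isoproterenol or metaproterenol; nearly all actives have a fitted effect of over 65% in size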
Target sequence (P07550 whole entry, looked up): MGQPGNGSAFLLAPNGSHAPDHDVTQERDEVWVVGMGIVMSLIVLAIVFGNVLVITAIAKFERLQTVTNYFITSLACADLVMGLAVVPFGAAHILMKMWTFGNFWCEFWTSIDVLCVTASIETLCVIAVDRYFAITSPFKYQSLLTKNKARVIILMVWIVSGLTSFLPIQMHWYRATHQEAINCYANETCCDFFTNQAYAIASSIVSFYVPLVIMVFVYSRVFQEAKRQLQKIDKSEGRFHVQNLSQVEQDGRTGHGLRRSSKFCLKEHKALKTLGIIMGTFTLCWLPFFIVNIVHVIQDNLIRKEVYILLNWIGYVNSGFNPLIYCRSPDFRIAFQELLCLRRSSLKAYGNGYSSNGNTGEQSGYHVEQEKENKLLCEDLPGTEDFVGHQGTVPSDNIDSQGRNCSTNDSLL
uPA generation: blocks generation of uPA at the cell surface; cell surface uPA generation assay, qHTS; Potency, µM (titrated, usually from 38.3 µM), without a hit: top-dose activity change, negative = inhibition, most hits filed as inhibitors; hit rate 0.31% among 330,000; AID 540303; active = well fitted inhibition curve with a large enough effect; inconclusive = small, poorly fitted or top-dose-only effect; inactive = no such curve, though single readings can be large or run the other way; tested in mouse RAW 264.7 cells; note: potency is the fitted concentration of half-maximal effect; % is set by controls: 0 for no effect and ±100 for the full control effect; nearly all actives have a fitted effect of over 55% in size
Giardia killer: kills Giardia lamblia. Giardia lamblia trophozoite viability. activity change, % at 7.66 µM, hits read low. hit rate 0.15% among 340,000. AID 540267; in the data active = activity change below about -80%; inconclusive = between about -30% and that limit;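 note: parasites exposed to compound for two days anaerobically before the ATP read; % is set by controls: 0 for no effect and ±100 for the full control effect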
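Giardia trophozoites, 100 cells per well, were exposed to compounds for 48 hrs at 37 deg C under anaerobic conditions; viability was then read as ATP content by bioluminescence after 15-30 min at room temperature.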
ClpP mod: qHTS Assay for Activators of ClpP; ATP-dependent Clp protease proteolytic subunit (Bacillus subtilis (strain 168)), P80244; purified B. subtilis ClpP, FRET peptide cleavage, 20 min; Potency, µM (highest dose often 57.5 µM), for inactives: top-dose activity change, negative = active; hit rate 1.9% among 340,000; AID 651965, 2013; active = well fitted falling curve with a large enough effect; inconclusive = small, poorly fitted or top-dose-only effect; inactive = no such curve, though single readings can be large or run the other way; note: potency is the fitted concentration of half-maximal effect; the source files actives as falling curves though it sought activators and does not explain the sign; nearly all actives have a fitted effect of over 65% in size
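ClpP 10 microg/mL final, pH 8 Tris/KCl buffer with BSA, glycerol, Tween-20; compound pinned in; FRET-FV substrate; RT 20 min; Ex320/Em430; ΔFRET vs ADEP 5.8 microM, DMSO, no enzyme.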
p53 reactivator: re-activators of mutant p53 | AID 504706 | H1299 p53-A138V BP100-luciferase reporter, luminescence, 24 h | Potency, µM (titrated, usually from 92.2 µM), without a hit: at the top dose activity change, positive = activation, actives largely listed as activators | hit rate 0.063% among 320,000; note: potency is the fitted concentration of half-maximal effect; % of control where 0% means no effect; nearly all actives have a fitted effect of over 45% in size
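p53-null H1299 cells stably carrying temperature-sensitive p53-A138V and a BP100-luciferase reporter were pinned with compounds (4-point, 1:5 series) and held 24 hrs at 37 deg C. Luminescence was read 10 min after detection reagent.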
* hit, by the source's call; ? = inconclusive; · = no result given; ! = not confirmed by another sample. This is a sample that favours compounds with a hit; in the whole collection about 2.1% have one here. Unless noted, calls come from the whole dose curve; as a rule, active = well fitted curve in the direction sought with a large enough effect; inconclusive = small, poorly fitted or top-dose-only effect, or another doubt; inactive = no such curve, though single readings can be large; an effect the other way counts as inactive or inconclusive.

SMILES | Mito fusion yeast | B2AR arrestin | uPA generation | Giardia killer | ClpP mod | p53 reactivator
Cc1cc(C)nc(NC(=O)/C=C/c2ccc(Cl)cc2Cl)c1 | 5% | -1% | 1% | -16 | 22% | ?
COc1cccc(-c2coc3cc4oc(=O)c(CCC(=O)O)c(C)c4cc23)c1 | 22µM* | 0% | -9% | -4 | 0% | -1%
CC(C)(C)C(=O)Nc1cccc(C(=O)OCc2cc(=O)n3nc(C4CC4)sc3n2)c1 | · | · | · | · | 0% | ·
CC(C)NC(=O)c1ccccc1NS(=O)(=O)c1ccc(Br)s1 | 3% | -1% | 10% | -10 | 0% | ·
O=C(CSc1ccc(-c2nc3ccccc3[nH]2)cn1)N1CCN(C(=O)c2ccco2)CC1 | -4% | 0% | · | -8 | 32µM* | ?
O=C1NC(=O)c2cc(NC(=O)C3CCCCC3)ccc21 | -2% | 0% | -6% | -2 | 25µM* | 2%
CCOc1ccc2[nH]c3c(NCCN(C)C)ncnc3c2c1 | -12% | 0% | · | · | · | -2%
O=C(Nc1ccccc1)c1ccccc1N=Cc1cccc(O)c1 | -2% | 0% | -4% | 14 | · | -5%
O=C(O)c1cc(N2C(=O)C3CC=CCC3C2=O)ccc1NCc1cccnc1 (configuration not stated) | 0% | 0% | 2% | -3 | 32µM* | -3%
CCc1nn(CC(=O)Nc2ccc(N(CC)CC)cc2C)c(=O)c2cc3sccc3n12 | · | · | · | · | 0% | ·
COCC(C)n1c(SCC(=O)N2CCc3ccccc3C2)nc2ccccc2c1=O (configuration not stated) | -10% | 1% | -22% | -6 | 13µM* | -12%
Cc1cc(=O)oc2cc(OCC(=O)OCC(=O)Nc3ccc(C(N)=O)cc3)ccc12 | -2% | -1% | -1% | ? | · | 0%
O=C1c2ccccc2C(=O)N1c1ccc(S(=O)(=O)N2CCOCC2)cc1 | · | · | · | 5 | 3% | ·
CCOC(=O)c1c(NC(=O)c2ccoc2C)sc2c1CCC2 | 5% | 0% | · | -2 | 35µM* | -1%
CCCN1Cc2cccc(C(=O)Nc3ccc(OC)cc3OC)c2C1=O | · | · | · | · | 1% | ·
CCCOc1cccc(NC(=O)OC2CCN(C)CC2)c1 | -11% | -2% | 1% | 5 | 25µM* | -9%
Cc1ccc(Cl)cc1NC(=O)c1ccc(-c2nc(CSc3ccccc3)c(C)o2)cc1 | · | · | · | · | 13µM* | ·
Nc1ccc(-c2nc3ccc(N)cc3o2)cc1 | 3% | 0% | 7.9µM* | ? | 5% | -2%
CCOc1ccc2[nH]c(=O)c(CN(Cc3cccnc3)C(=O)Nc3ccccc3OC)cc2c1 | 7% | 0% | -8% | -5 | ? | -5%
CC(C)Cc1nc(Cl)c(C#N)c2c1CCCC2 | 5% | 0% | 13% | 9 | 2% | -9%
Nc1c(-c2nc(-c3ccccc3Cl)no2)nnn1-c1ccccc1F | · | · | · | · | 3% | ·
COC(=O)c1ccccc1NC(=O)Cn1cc(S(=O)(=O)Cc2ccccc2F)c2ccccc21 | · | · | · | · | 38% | ·
COc1ccc(-c2cc(C(F)F)n3ncc(C(=O)NCC4CCCO4)c3n2)cc1 (configuration not stated) | 15% | 0% | 2% | -8 | 22µM* | 0%
COc1ccc(/C=C/C(=O)Nc2cccc(S(=O)(=O)N3CCOCC3)c2)cc1OC | -12% | -1% | -6% | -10 | 28µM* | -3%
CC(C)C1C(=O)N(Cc2cn(CCC3OCCO3)nn2)CCS(=O)(=O)N1Cc1ccc(-c2ccc(F)cc2Cl)cc1 (configuration not stated) | · | · | · | · | 1% | ·
CCCCCCCCNc1ccc(/C=C/c2ccnc3ccccc23)cc1 | · | · | · | · | 1% | ·
CC(=O)N1CCN(c2nc(CC(C)C)c3c(c2C#N)CCC3)CC1 | 6% | -1% | -3% | 0 | -2% | -7%
